# Sampled rows, rich in hits. Any-hit rate of the full collection: about 9.3%.
# FMDV inh: foot and mouth disease virus antiviral activity; FMDV antiviral cell-based qHTS; Potency, µM (highest dose often 57.9 µM), most hits filed as inhibitors; 1.2% of 410,000 active; AID 1159524; calls by dose curve; tested in HEK293T cells; also: read-out not given here; nearly all actives have a fitted effect of over 45% in size
# VACV mCherry inh: inhibitors of vaccinia virus infection (mCherry reporter signal) | AID 720579 | Potency, µM (series often up to 36.5 µM), actives largely listed as inhibitors | 0.63% of 310,000 active | Vaccinia virus mCherry reporter infection, fluorescence; calls by dose curve; tested in A549 cells; also: nearly all actives have a fitted effect of over 35% in size
# HCV inhibitor: HCV inhibition | Huh7.5.1 HCVcc-Cre infection, luciferase reporter, 44 h | Potency, µM (series often up to 41.8 µM), most hits filed as inhibitors | 3.4% of 340,000 active | AID 651820
#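 Seed cells (1,000/well) for 4 h; treat with compound and infect with HCVcc-Cre, moi about 0.5. Incubate 44 h, then detect luciferase activity.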
# HCMV inh: inhibitors of human cytomegalovirus; HFF cells, HCMV-luciferase reporter, 72 h; stronger effect = lower value; activity change, negative = inhibition, % at 57.5 µM; 4.5% of 410,000 active; AID 1259415; in the data active = activity change below about -60%; inconclusive = no clear call, values can overlap the other calls; inactive = above about -39%
#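 Human foreskin fibroblasts infected with luciferase-reporter HCMV at MOI 1 PFU/cell, compounds at two doses. Luciferase measured 72 h post infection; normalized to buffer-only basal and Salinomycin (10uM) controls.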
# Vaccinia Venus: inhibitors of vaccinia virus (Venus reporter). Vaccinia virus Venus reporter expression, fluorescence. Potency, µM (series often up to 36.5 µM), actives largely listed as inhibitors. 0.46% of 330,000 active; calls by dose curve; tested in A549 cells; also: nearly all actives have a fitted effect of over 30% in size
# Sm TGR inh: blocks Schistosoma mansoni thioredoxin glutathione reductase; Q962Y6; purified TGR, DTNB reduction, TNB absorbance 405 nm; Potency, µM (highest dose often 114 µM), usual class: inhibitors; 3% of 360,000 active; also: nearly all actives have a fitted effect of over 60% in size
#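 Kinetic colorimetric format: TGR-catalysed, NADPH-driven DTNB reduction monitored via TNB absorbance. Enzyme dispensed at 20 nM; compound exposure 15 min at room temperature before reaction start.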
# A number is an active result; - = inactive; ? = inconclusive; . = no result given. Unless noted, calls follow the shape of the dose curve; as a rule, active = well fitted curve in the direction sought with a large enough effect; inconclusive = small, poorly fitted or top-dose-only effect, or another doubt; inactive = no such curve, though single readings can be large; an effect the other way counts as inactive or inconclusive.
SMILES,FMDV inh,VACV mCherry inh,HCV inhibitor,HCMV inh,Vaccinia Venus,Sm TGR inh
O=C(c1sccc1Br)N1CCN(Cc2ccc3c(c2)OCO3)CC1,-,-,?,-63,-,-
COc1cc(OC)c(N(C)C(=O)c2c(C)oc3ncn(CC(C)C)c(=O)c23)cc1Cl,-,-,.,-,-,-
CC1CCCCN1C(=O)CSc1nnc(-c2ccco2)n1C (stereo unspecified),-,-,-,-,-,-
COc1ccc(NC(=S)NCCC(c2ccccc2)c2ccccc2)c(OC)c1,-,?,?,-60.4,?,-
COc1ccc(NS(=O)(=O)c2csc(C(=O)N3CCCC3)c2)cc1,-,.,-,-,.,-
COCCn1c(-c2ccccc2)csc1=Nc1cccnc1,?,-,8.91µM,-,-,-
CCn1cc(C(=O)NCc2ccccc2OC)c(=O)c2cc(S(=O)(=O)N(C)C)ccc21,-,.,14.1µM,?,.,-
Cc1cc(C)nc(SCCS(=O)(=O)Cc2ccccc2)n1,.,?,-,-,-,-
CCOC(=O)Nc1sc(NS(=O)(=O)c2ccc(C)cc2)nc1C,-,-,-,-,-,?
CC(C)(C)NC(=O)Cc1ccc(S(=O)(=O)N2CCCC2)s1,-,.,-,-,-,-
CNC(=O)COC(=O)c1ccc(-c2nc3ccccc3s2)s1,-,-,-,-,-,-
Cc1nc2c(O)cccc2c(=O)[nH]1,-,.,.,.,.,.
COC(=O)c1cccc(NC(=S)Nc2ccccc2Cl)c1,-,-,-,-,-,22.4µM
Cc1ccccc1NC1=C/C(=N\S(=O)(=O)c2ccc(C(=O)O)cc2)c2ccccc2C1=O,?,31.6µM,?,-,?,?
CC(=O)N1CCc2cc(NC(=O)C3(C)CCN3Cc3ccccc3Cl)ccc21 (stereo unspecified),-,?,.,-78,-,.
CCOC(=O)C(C(=O)OCC)C(Nc1ccc(Br)cc1)c1ccccc1 (stereo unspecified),12.6µM,.,-,-,.,-
Cc1cc(N2CCOCC2)nc(SCc2c(Cl)cccc2Cl)n1,-,?,11µM,?,?,-
O=[N+]([O-])c1ccc(N/N=C/c2sc(N3CCOCC3)nc2-c2ccccc2)c(S(=O)(=O)Nc2ccc(Cl)cc2)c1,?,.,2.5µM,-88,.,.
CC(C)CC(=O)Nc1ccc2nc(SCC(=O)N3CCc4ccccc43)sc2c1,?,-,.,-,-,-
CC(=NNC(N)=S)c1ccc2cc3c(cc2c1)OCO3,-,?,.,-,2µM,.
CN(C)CCCNc1c2c(nc3ccccc13)CCC2,-,.,?,-95,.,-
O=C(Nc1ccc(Nc2ccccc2)cc1)c1ccco1,-,-,?,-63.7,-,-
O=C(NC1CCN(Cc2ccc(Cl)cc2)CC1)c1cn(-c2ccccc2)nc1-c1cccnc1,-,.,11.2µM,-,.,-
Cc1ccc(CNC(=O)C(=O)NCC(c2cccs2)S(=O)(=O)c2cccs2)cc1 (stereo unspecified),-,-,.,-,-,22.4µM
CCC[C@H](CN[C@@H](CNC)[C@H](C)O)NCCc1ccc(OC)cc1,-,-,-,-,-,-
SMILES,FMDV inh,VACV mCherry inh,HCV inhibitor,HCMV inh,Vaccinia Venus,Sm TGR inh
CCC(=O)Nc1ccc2nc(SCc3ccccc3)sc2c1,-,-,.,?,-,-
CC1(C)CC(=O)C2=C(C1)NC1=C(C(=O)c3ccccc31)C2c1ccc(Cl)cc1 (stereo unspecified),-,?,11.2µM,-99.7,?,-
CCCCCCn1c(COc2ccccc2F)nnc1SCC(=O)NC1CCS(=O)(=O)C1 (stereo unspecified),-,-,-,-,-,.
COc1ccccc1C(c1c(O)cc(C)n(Cc2ccco2)c1=O)N1CCCCC1 (stereo unspecified),-,-,.,-,-,7.1µM
COc1ccc(/C=N/NC(=O)CCOc2ccccc2C)cc1OC,-,-,-,-79,-,-
O=C(O)CC(NC(=O)C1c2ccccc2Oc2ccccc21)c1ccc(Cl)cc1 (stereo unspecified),-,.,-,-88.2,.,-
O=C(O)c1ccc(CSCc2ccccc2Cl)o1,-,.,-,-,.,-
CCOCC(O)CSCc1ccc(Cl)cc1 (stereo unspecified),-,.,-,-,.,10µM
c1ccc2c(c1)nc(N1CCCCC1)c1ccccc12,-,-,?,-,-,-
Cc1cc(C)c(NC(=O)C2CCN(S(C)(=O)=O)CC2)c(C)c1,-,-,.,-,-,.
O=C(OCc1ccc([N+](=O)[O-])cc1)c1cc([N+](=O)[O-])ccc1N1CCOCC1,-,?,4.5µM,-,-,-
Cc1nnc(Nc2ccc(C(=O)O)cc2)[nH]c1=O,-,-,-,?,-,-
CCN(CC)CCCNC(=O)CSc1nc2c(c(C(F)(F)F)n1)CCc1ccccc1-2,-,-,15.8µM,-,-,.
CCCOc1ccc(N2C(=O)CC(N(Cc3ccccc3)N=O)C2=O)cc1 (stereo unspecified),-,-,-,-,-,-
Cc1ccc(C2C3=C(CC(C)(C)CC3=O)NC3=C2C(=O)c2ccccc23)cc1 (stereo unspecified),-,-,?,-64.6,?,-
Cc1cc(=O)n2nc(N3CCC(C(=O)NCCCOC(C)C)CC3)sc2n1,-,-,.,-,-,-
C=CCCC(=O)N1C[C@H]2CON(C)[C@H]2C[C@H]1c1ccccc1Br,-,-,-,-,-,.
Cn1c(SCC(=O)OC2CCCCC2)nnc1-c1ccco1,-,-,-,-,-,-
CC1(C)CC1C(=O)Nc1ccc([N+](=O)[O-])cc1Br (stereo unspecified),-,-,?,-,-,-
COc1ccc(C(C(=O)NC(C)(C)C)N(C(=O)CNC(=O)c2cccs2)c2ccc(NC(C)=O)cc2)cc1OC (stereo unspecified),-,-,-,-,-,.
COc1ccc(N2CCN(C3CCCN(S(=O)(=O)c4ccc(C)cc4C)C3)CC2)cc1 (stereo unspecified),-,.,8.91µM,-73.1,.,-
Cc1ccc2cc(CN(CC3CCCO3)C(=O)NC3CCCCC3)c(=O)[nH]c2c1C (stereo unspecified),-,.,-,?,.,-
COC(=O)C1=C(C(=O)OC)[C@@H]2N(Cc3ccccc3)c3ccccc3[C@@]23C[C@@H](C(=O)OC)N(C(=O)c2ccc(Br)cc2)C3=N1,?,?,-,.,10µM,-
COc1ccccc1CNC(=O)c1ccc(CS(=O)Cc2cccc(Cl)c2)o1 (stereo unspecified),-,.,-,-,.,22.4µM
CCn1c(SCC(=O)Nc2ccccc2)nc2ccccc2c1=O,-,-,-,-,-,-

# Compound activity (PubChem)
